Laboratory results taken from PubChem BioAssay AID488969 (Vanderbilt High Throughput Screening Facility, 2010).
The full ranking holds about 110,000 compounds; the median of “z-score” is about -0.1, and the highest 2% start at about 2. This excerpt belongs to a sample that is enriched for the highest values. Active and inactive are the calls of the source.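 How the source made its calls: active means z-score in the third read window above 3 or below -3; inactive means the rest.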

Target: Metabotropic glutamate receptor 8 (Rattus norvegicus) (UniProt P70579)
Sequence (P70579 whole entry, looked up): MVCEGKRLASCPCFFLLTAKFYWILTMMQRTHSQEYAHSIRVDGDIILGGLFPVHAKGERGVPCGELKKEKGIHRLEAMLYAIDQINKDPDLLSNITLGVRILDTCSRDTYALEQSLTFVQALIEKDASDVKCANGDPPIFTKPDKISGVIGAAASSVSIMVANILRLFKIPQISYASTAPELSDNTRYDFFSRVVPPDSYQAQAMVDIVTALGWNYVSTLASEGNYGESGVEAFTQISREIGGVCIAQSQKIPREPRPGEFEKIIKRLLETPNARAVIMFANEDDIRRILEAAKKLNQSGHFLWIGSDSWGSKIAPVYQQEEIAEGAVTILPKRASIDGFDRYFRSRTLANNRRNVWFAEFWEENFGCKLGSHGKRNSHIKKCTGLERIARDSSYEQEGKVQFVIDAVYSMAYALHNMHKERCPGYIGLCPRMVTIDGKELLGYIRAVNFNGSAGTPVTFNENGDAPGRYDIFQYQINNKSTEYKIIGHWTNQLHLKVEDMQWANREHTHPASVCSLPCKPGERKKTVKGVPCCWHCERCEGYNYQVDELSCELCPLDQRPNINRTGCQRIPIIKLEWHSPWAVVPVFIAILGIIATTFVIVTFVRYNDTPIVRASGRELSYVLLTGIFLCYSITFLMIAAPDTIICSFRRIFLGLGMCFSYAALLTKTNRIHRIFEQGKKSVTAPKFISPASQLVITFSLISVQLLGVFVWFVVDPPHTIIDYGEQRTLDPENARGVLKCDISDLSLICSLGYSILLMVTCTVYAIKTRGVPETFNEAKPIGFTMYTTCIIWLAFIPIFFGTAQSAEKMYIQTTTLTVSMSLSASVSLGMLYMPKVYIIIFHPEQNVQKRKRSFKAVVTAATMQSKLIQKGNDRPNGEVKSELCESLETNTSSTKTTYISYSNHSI
Experiment: mGluR8 Gi/Go-coupled signaling modulation – cell-based, rat, thallium flux, HTS, primary screen (AID 488969)
Settings: HEK293 rat mGluR8, GIRK (G protein-gated inwardly rectifying potassium channel) thallium flux, FluoZin2; at 10 µM; stronger effect = higher value; submaximal glutamate (EC20) added with thallium

Row | Structure (SMILES) | z-score
1 | C#CCn1c(S(=O)(=O)Cc2ccc(C)cc2)nc(-c2ccccc2)c1-c1ccccc1 | -0.259
2 | O=C(COc1ccccc1)NC(=S)Nc1ccc2c(c1)Cc1ccccc1-2 | 6.86 (active)
3 | CC(/C=N/NC(=O)c1ccc(Br)cc1)=C\c1ccccc1 | -1.26
4 | COc1ccc(OC(=O)c2cc3ccccc3o2)cc1 | 0.125
5 | O=C(NCc1cccnc1)c1ccc2c(=O)n(CCCN3CCCC3=O)c(=S)[nH]c2c1 | -0.116
6 | CCCC(=O)NC(NC(=S)Nc1c(C)n(C)n(-c2ccccc2)c1=O)C(Cl)(Cl)Cl (stereo not given) | -0.165
7 | COc1ccc(/C=N/NC(=O)C(=O)/C=C2\NC3(CCCC3)Cc3ccccc32)cc1 | 0.0973
8 | Cc1cc(=O)n2[nH]c(-c3ccccc3Cl)cc2n1 | -0.0492
9 | O=S(Cc1ccc(Br)cc1)Cc1nnc(SCc2c(Cl)cccc2Cl)n1-c1ccccc1 (stereo not given) | 0.0461
10 | CC(C)Cn1c(-c2csc3ccccc23)n[nH]c1=S | 0.509
11 | O=C(NCc1ccccc1)c1sc(=S)n2c1[nH]c(=O)c1ccccc12 | -0.316
12 | C=CCN1C(=O)C(CC(=O)Nc2ccccc2)SC1=Nc1c(C)n(C)n(-c2ccccc2)c1=O (stereo not given) | 1.07
13 | COC(=O)c1c(NC(=O)COC(=O)[C@@H](NS(=O)(=O)c2ccccc2)C(C)C)sc2c1CCC2 | 0.129
14 | Cc1csc(NC(=O)Nc2cccc(Cl)c2)n1 | 0.398
15 | CCOC(=O)C(NCCCO)c1ccccc1 (stereo not given) | -0.247
16 | CCN(CC)CCN1C(=O)c2oc3ccccc3c(=O)c2C1c1ccc(C)cc1 (stereo not given) | 8.12 (active)
17 | Cc1cc(C(F)F)n2ncc(C(=O)NCCc3ccc(Cl)cc3)c2n1 | -0.612
18 | CSC1=NSC2=NC(=O)/C(=C/c3coc4ccccc4c3=O)C(=N)N12 | 10.4 (active)
19 | Nc1nc(CSC(=S)N2CCOCC2)nc(Nc2ccccc2)n1 | 2.25
20 | CC12CC3CC(C)(C1)CC(CN1CCOCC1)(C3)C2 | -0.06
21 | O=C(NC(=S)Nc1ccccc1N1CCCC1)c1ccc([N+](=O)[O-])cc1 | 14.4 (active)
22 | O=C(COc1ccc(S(=O)(=O)NC2CCCCC2)cc1)NCc1cccnc1 | -0.589

Row | Structure (SMILES) | z-score
23 | C/C(CC(=O)NCC(C)C)=N\NC(=O)COc1cc(C)c(Br)cc1Br | 5.36 (active)
24 | COC(=O)c1cc(NC(=O)c2c(Cl)cnn2C)cc(C(=O)OC)c1 | -0.191
25 | CCOc1ccccc1-c1nc(C(N)=O)c2[nH]c(=O)n(-c3cccc(C)c3)c2n1 | -1.43
26 | Cn1c(CNc2ccc(Cl)cc2)nnc1SCCN1CCCCC1 | 0.273
27 | COc1ccc(S(=O)(=O)N2CCN(C(=O)c3ccco3)CC2)cc1OC | -0.51
28 | COc1ccc(/C=C(\C#N)C(=O)Nc2cccnc2)cc1 | -0.0907
29 | COc1cc(CNCc2ccccn2)ccc1OCc1ccc(Cl)cc1 | 0.427
30 | Cc1ccc(NC(=O)CN2C(=O)S/C(=C\C(=O)Nc3ccc(Cl)cc3)C2=O)cc1 | -0.0557
31 | CCCCOc1ccc(C(=O)N/C(=C\c2cccc([N+](=O)[O-])c2)C(=O)OC(C)C)cc1 | 0.536
32 | COCCNC(=O)c1cnn2c1NC(c1ccco1)CC2C(F)(F)F (stereo not given) | 0.0267
33 | OC1(c2ccc3ccccc3c2)CCN(Cc2ccccc2)C1 (stereo not given) | 2
34 | Cc1c(Cl)cccc1NC(=S)N1CCN(Cc2ccc3c(c2)OCO3)CC1 | 0.334
35 | O=C(NN1CCOCC1)c1cc(-c2ccccc2)nc2ccccc12 | -0.494
36 | COc1ccc(-c2noc(-c3cc(Cl)ccc3Cl)n2)cc1OC | 3.41 (active)
37 | CCC(C)NC(=O)c1ccccc1C(=O)NC(C)CC (stereo not given) | 0.631
38 | O=C(CSc1ncn(-c2ccccc2)n1)Nc1ccc(Br)cn1 | -0.314
39 | CN(c1ccccc1C(=O)Nc1cccc(Cl)c1Cl)S(C)(=O)=O | 0.0249
40 | COc1ccc2nc(NC(C)=O)sc2c1 | -0.0562
41 | Cc1cc(OC(C)C)c2c(-c3ccccc3)cc(=O)oc2c1 | -0.594
42 | CN=c1scc(C)n1/N=C/c1ccc(O)c(O)c1O | -0.648
43 | CN1CCOCCOCCN(C)C(=O)N2CCOCCOCCN(CCOCC2)C1=O | 1.25
44 | OCc1cc(CO)c(O)c(CCc2ccccc2)n1 | 0.171

Row | Structure (SMILES) | z-score
45 | O=C(/C=C/c1ccc2c(c1)OCCCO2)c1ccc2ccccc2c1O | 0.573
46 | O=C(Nc1cccc(Cl)c1)Nc1nnc(-c2ccncc2)s1 | -0.194
47 | COC(=O)c1ccc(N2C(=O)CC(Sc3n[nH]c(C)n3)C2=O)cc1 (stereo not given) | 4.88 (active)
48 | CC(=O)Nc1nc2ccc(C(=O)NC3CCCCC3)cc2s1 | -0.32
49 | COc1cc(/C=N/NC(=S)NCc2ccco2)cc(OC)c1OC | -0.66
50 | Cc1ccc(S(=O)(=O)NC2(C(F)(F)F)C(=O)Nc3c2c(=O)n(C)c(=O)n3C)cc1 (stereo not given) | -0.423
51 | CCCCNC(=S)NC(=O)c1ccc([N+](=O)[O-])cc1 | 7.01 (active)
52 | N#C/C(=C\c1ccc(Cl)cc1Cl)c1n[nH]c(Cn2cncn2)n1 | -1.59
53 | COc1cc(C2Nn3c(nnc3-c3ccccc3OC)S2)ccc1O (stereo not given) | -0.0272
54 | COc1ccc2cc3cc(C(=O)Nc4cc(OC)c(OC)c(OC)c4)oc3nc2c1 | -0.255
55 | CCOc1ccc(-c2nnc(NC(=O)c3ccc(OCC(C)C)c(OC)c3)o2)cc1 | 10.4 (active)
56 | CC(C)OC(=O)CC12CN3CN(C1)CC(CC(=O)OC(C)C)(C3)C2=O | 3.43 (active)
57 | CCc1ccc(/C=C(\Cl)c2nc3cc(Cl)ccc3c(=O)[nH]2)cc1 | 0.511
58 | Cc1ccc(NC(=O)CSc2nc3ccccc3c(=O)n2CCCN2CCCCC2)cc1C | 0.975
59 | COC(=O)c1ccc(C(C(=O)NCc2ccccc2)N(Cc2cccs2)C(=O)c2cnccn2)cc1 (stereo not given) | -0.245
60 | C=CCNC(=S)NNC(=O)COc1ccc(Cl)cc1Cl | 6.1 (active)
61 | Cc1c(N2C(=O)CS/C2=N\N=C\c2ccccc2O)c(=O)n(-c2ccccc2)n1C | 3.28 (active)
62 | CCCCN(CCCC)S(=O)(=O)c1ccc(C(=O)Nc2nnc(COC)o2)cc1 | 1.03
63 | Cc1nc(N2CCN(C)CC2)c2c(C)c(C(=O)Nc3ccc(C)c(F)c3)sc2n1 | -0.555
64 | COCCCNC(=O)CS(=O)(=O)Cc1nc(-c2cccc(OC)c2)oc1C | 0.565
65 | CC(=O)c1c(C)[nH]c(C(=O)N2CCN(C(=O)c3ccco3)CC2)c1C | -0.564
66 | COC(=O)c1c(NC(=O)CSc2nnnn2-c2ccccc2)sc2c1CCC(C)C2 (stereo not given) | -0.121

Row | Structure (SMILES) | z-score
67 | CCN(CC)c1ccc(C(=O)N/N=C(\C)c2ccc(OC)c(OC)c2)cc1 | 0.585
68 | CCCCN=Cc1sc2ccc(OCC)cc2c1O | -0.188
69 | Cc1cccc(C)c1N1CCc2cn[nH]c21 | -0.273
70 | O=C(CNC(=O)c1ccccc1F)N/N=C/c1cc(Br)ccc1OC(=O)/C=C/c1ccco1 | -0.338
71 | CCSc1nnc(-c2cc3c(s2)-c2ccccc2CC3)o1 | 0.000914
72 | Cc1ccc(S(=O)(=O)N2CCC(C(=O)N3CCC[C@H]3C(=O)NCc3ccccc3)CC2)cc1 | -0.265
73 | COc1ccc(OC)c(C2C(C(N)=O)=C(C)Nc3nc(-c4cccc(Cl)c4)nn32)c1 (stereo not given) | 1.16
74 | COC(=O)c1ccc(Cl)c(NC(=O)CN(c2ccc(OC)cc2)S(=O)(=O)c2ccccc2)c1 | -0.285
75 | Cc1ccc2c(c1)C(c1ccccc1)N(C(=O)C(C)C)CC(=O)N2 (stereo not given) | -0.0998
76 | O=C(N1CCOCC1)C12CC3CC(C1)CC(C(=O)N1CCOCC1)(C3)C2 | 0.153
77 | COC(=O)c1cc2ccsc2n1Cc1cc(=O)n2ccccc2n1 | -0.127
78 | COn1c(=S)[nH]c2ccccc2c1=O | 1.06
79 | CN=C1c2c(-c3ccccc3)c3cc(OC)ccc3n2CCN1C | 4.2 (active)
80 | COc1ccc(S(=O)(=O)N2CCC(c3cc(-c4cccc5ccccc45)n[nH]3)CC2)cc1 | 2.15
81 | O=C(COc1ccccc1)NNC(=S)NC(=O)c1ccc(Cl)cc1Cl | 5.19 (active)
82 | O=C1[C@@H]2[C@H](C(=O)N1Cc1ccco1)[C@H]1C=C[C@@H]2C1 | -0.0939
83 | COc1ccc(OCC(=O)N2CCN(c3nnc(-c4ccccc4)c4ccccc34)CC2)cc1 | 0.267
84 | COc1cccc(Nc2ncnc3ccccc23)c1 | -0.25
85 | O=C(CSc1ncnc2c1cnn2-c1ccc(F)cc1)NCc1ccc2c(c1)OCO2 | 0.54
86 | O=C(Cc1csc(Nc2nc(=S)[nH]c3ccccc23)n1)NCc1ccc(Cl)cc1 | 7.05 (active)
87 | CCOC(=O)c1c(-c2ccccc2)csc1NC(=O)CCN1C(=O)c2ccccc2C1=O | -0.51
88 | O=C(c1cccs1)N1N=C(c2ccccc2)CC1c1ccccc1 (stereo not given) | -0.101

Row | Structure (SMILES) | z-score
89 | CCCN(Cc1ccccc1)C(=S)Nc1cccc(C(F)(F)F)c1 | -0.985
90 | C/C(=N\Nc1ccc(C(=O)O)cc1)c1nc2ccccc2n1C | -0.702
91 | CCNC(=S)N/N=C(\C)c1cc2ccccc2o1 | 8.26 (active)
92 | CCc1sc(C(=O)Nc2ccc(F)cc2C)cc1C | -0.0957
93 | Cc1nc(NC(=O)C2CC2)sc1C(=O)N(C)C | -0.405
94 | Cn1ncc(Br)c1C(=O)OCC(=O)Nc1nc(-c2ccccc2)cs1 | -0.654
95 | Cc1ccc(C2C(/C=C3/SC(=S)NC3=O)=C(c3cccs3)Oc3ccccc32)cc1 (stereo not given) | 2.55
96 | CCOC(=O)C1C(=O)OC2(CCCCC2)C1C(=O)OCC (stereo not given) | 0.124
97 | Cc1cc(C(=O)N/N=C/c2cccnc2)c(C)o1 | 0.000639
98 | CC(C)=CC(=O)Nc1nnc(-c2ccccc2)s1 | -0.169
99 | CC1(C)CC(=O)C/C(=N\NC(=O)Cc2ccccc2)C1 | -0.224
100 | Cc1[nH]n(-c2ccccc2)c(=O)c1/C=N/c1ccccn1 | 2.61
101 | CNC(=S)N1CCN(c2ccc([N+](=O)[O-])cc2)CC1 | -0.188
102 | CCOc1ccc(NC(=O)CC2C(=O)N(C)C(=S)N2CCCc2ccccc2)cc1 (stereo not given) | 0.36
103 | COc1ccc(NC(=S)Nc2ccc3nc(C)c(C)nc3c2)cc1 | -0.104
104 | O=C(O)CCCCCNc1nc(=S)[nH]c2ccccc12 | 0.209
105 | CC(C)CCNC(=O)C(c1cccnc1)N(CCc1ccccc1)C(=O)Cn1nnc2ccccc21 (stereo not given) | 0.555
106 | Cc1cc(NC(=O)CSc2nc(CC(C)(C)C)nc3c2c(=O)n(C)c(=O)n3C)no1 | -0.0135
107 | O=CN1CCN(C(C(=O)NC2CCCC2)c2ccc(Cl)cc2)CC1 (stereo not given) | 0.0147
108 | COc1ccccc1NC(=S)NCCc1ccc(Cl)cc1 | 3.06 (active)
109 | COc1ccc(N/N=C(/C(N)=O)C2=NC(C)(C)Cc3ccccc32)cc1 | -0.381
110 | O=C(Cn1c(C(F)(F)F)nc2ccccc21)c1ccc(Cl)cc1 | -0.0833
